Experimental findings from PubChem BioAssay (NCI) are described below.

Assay [1] is described as follows: NCI Yeast Anticancer Drug Screen. Data for the rad50 strain (AID 155).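 Further: 0% = growth of vehicle-only cultures of the same strain.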 As to conditions: S. cerevisiae rad50 strain growth inhibition, active compounds read high. The method in brief: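 Inhibition values express reduced yeast growth in compound-treated cultures relative to vehicle-treated controls.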
Assay [2] can be described thus: NCI Yeast Anticancer Drug Screen. Data for the mec2-1 strain (AID 157). To be noted: S. cerevisiae mec2-1 strain, active compounds read high. The method in brief:
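Growth inhibition is read against vehicle-treated controls after compound exposure of the mec2-1 yeast strain, which is defective in DNA damage repair or cell cycle control.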

Assay [3] is described as follows: NCI Yeast Anticancer Drug Screen. Data for the sgs1 mgt1 strain (AID 161).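 Further: 0% = growth of cultures given vehicle only.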 To be noted: S. cerevisiae sgs1 mgt1 strain, active compounds read high. In a few lines: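 Compounds are added to genetically altered yeast, and growth is compared with cultures given vehicle alone to give percent inhibition.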
The nature of assay [4]: NCI Yeast Anticancer Drug Screen. Data for the cln2 rad14 strain (AID 165).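 Further: 0% = growth equal to vehicle treated cultures.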 To be noted: S. cerevisiae cln2 rad14 strain, active compounds read high. The method in brief:
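Growth inhibition, relative to vehicle-treated controls, is the read-out. The test organism is a yeast strain with defined genetic alterations, cln2 rad14.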

The nature of assay [5]: NCI Yeast Anticancer Drug Screen. Data for the bub3 strain (AID 167). To be noted: S. cerevisiae bub3 mutant strain, active compounds read high. The method in brief:
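Steps: expose the mutant yeast strain to compound; grow alongside vehicle-treated cultures; measure growth; express inhibition against the vehicle cultures.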

Assay [6] can be described thus: NCI Yeast Anticancer Drug Screen. Data for the mlh1 rad18 strain (AID 175). To be noted: S. cerevisiae mlh1 rad18 strain growth inhibition, active compounds read high. The method in brief: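 Cells of a genetically altered yeast strain, deficient in DNA damage repair, were treated with compound. Their growth was then compared with that of vehicle-treated cultures to give inhibition.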

Setting [7] is: at 5.0 µM (retest, dose inferred, filed as 0.5).
Setting [8] is: at 50.0 µM (retest, dose inferred, filed as 5.0).

This is part of a sample that, as a whole, favours compounds with a hit. Of some 79,000 tested, about 15% had one in any assay. Values without a mark were called inactive. Active and inactive are the calls of the source. No stated cut-off is given here; in the data, active means growth inhibition above about 70%; inactive means the rest.

Turning to `C/C(=N/NC(=O)C[n+]1ccccc1)C(CN(CC(C)C)CC(C)C)C(=O)Nc1ccc(C)cc1C` (stereo not given), the growth inhibition in assay [1] (setting [7]) is 5%; in assay [1] (setting [8]) it was 5%; in assay [1] (at 50.0 µM), 30.1%; in assay [2] (setting [7]), -10%; in assay [2] (setting [8]) it was -10%; in assay [2] (at 50.0 µM) it was 40.2%. Besides, the growth inhibition was 5% in assay [3] (setting [7]); 5% in assay [3] (setting [8]); 8.65% in assay [3] (at 50.0 µM); 5% in assay [4] (setting [7]); 5% in assay [4] (setting [8]); 41% in assay [4] (at 50.0 µM). Besides, the growth inhibition in assay [5] (setting [7]) was 12%; in assay [5] (setting [8]), 12%; in assay [5] (at 50.0 µM), 58%; in assay [6] (setting [7]) it was 6%; in assay [6] (setting [8]) it was 6%; in assay [6] (at 50.0 µM) it was 70.2% (active).

`COC12C=CC(CC1)C1=C2C(=O)c2nc(C)c(C)nc2C1=O` (stereo not given): the growth inhibition was -1% in assay [1] (setting [7]); 27% in assay [1] (setting [8]); 30.8% in assay [1] (at 50.0 µM); 9% in assay [2] (setting [7]); 20% in assay [2] (setting [8]); 7.5% in assay [2] (at 50.0 µM). Besides, the growth inhibition was -1% in assay [3] (setting [7]); 39% in assay [3] (setting [8]); 33.6% in assay [3] (at 50.0 µM); 21% in assay [4] (setting [7]); 3% in assay [4] (setting [8]); 20.8% in assay [4] (at 50.0 µM). For the same molecule, the growth inhibition is 5% in assay [5] (setting [7]); 8% in assay [5] (setting [8]); 20.8% in assay [5] (at 50.0 µM); 12% in assay [6] (setting [7]); 52% in assay [6] (setting [8]); 34.2% in assay [6] (at 50.0 µM).

Take `C/C(=N/NC(=O)c1ccccc1S(N)(=O)=O)C(CN1CCCCC1)C(C1=C(O)C2C=CC=CC2OC1=O)c1ccccc1` (stereo not given): the growth inhibition in assay [1] (setting [7]) is 41%; in assay [1] (setting [8]) it was 41%; in assay [1] (at 50.0 µM), 89.7% (active); in assay [2] (setting [7]), 25%; in assay [2] (setting [8]), 25%; in assay [2] (at 50.0 µM), 91.4% (active). Also, the growth inhibition in assay [3] (setting [7]) is 19%; in assay [3] (setting [8]), 19%; in assay [3] (at 50.0 µM), 91% (active); in assay [4] (setting [7]), 8%; in assay [4] (setting [8]) it was 8%; in assay [4] (at 50.0 µM) it was 88.8% (active). In addition, the growth inhibition is 31% in assay [5] (setting [7]); 31% in assay [5] (setting [8]); 88.8% (active) in assay [5] (at 50.0 µM); 22% in assay [6] (setting [7]); 22% in assay [6] (setting [8]); 88% (active) in assay [6] (at 50.0 µM).

`CNCCCNc1c2cc(OC)ccc2nc2cccc([N+](=O)[O-])c12`: the growth inhibition in assay [1] (setting [7]) is 9%; in assay [1] (setting [8]), 96% (active); in assay [1] (at 50.0 µM) it was 82.8% (active); in assay [2] (setting [7]), -10%; in assay [2] (setting [8]), 97% (active); in assay [2] (at 50.0 µM), 88.2% (active). Also, the growth inhibition in assay [3] (setting [7]) was 49%; in assay [3] (setting [8]) it was 94% (active); in assay [3] (at 50.0 µM) it was 78.3% (active); in assay [4] (setting [7]), 41%; in assay [4] (setting [8]), 98% (active); in assay [4] (at 50.0 µM), 85.3% (active). Besides, the growth inhibition in assay [5] (setting [7]) was -31%; in assay [5] (setting [8]), 52%; in assay [5] (at 50.0 µM), 55.5%; in assay [6] (setting [7]) it was 41%; in assay [6] (setting [8]), 97% (active); in assay [6] (at 50.0 µM), 78.6% (active).

On to `COC1OC2=CCC3C(=O)NC(=O)C3C2[C@H](OCc2ccccc2)C1OCc1ccccc1` (stereo not given in full), for which the growth inhibition was 11% in assay [1] (setting [7]); 99% (active) in assay [1] (setting [8]); 98.4% (active) in assay [1] (at 50.0 µM); -13% in assay [2] (setting [7]); 99% (active) in assay [2] (setting [8]); 99.7% (active) in assay [2] (at 50.0 µM). Further, the growth inhibition in assay [3] (setting [7]) is 11%; in assay [3] (setting [8]) it was 99% (active); in assay [3] (at 50.0 µM), 98.8% (active); in assay [4] (setting [7]), 0%; in assay [4] (setting [8]) it was 99% (active); in assay [4] (at 50.0 µM), 93.5% (active). Further, the growth inhibition in assay [5] (setting [7]) is 2%; in assay [5] (setting [8]) it was 97% (active); in assay [5] (at 50.0 µM), 98.8% (active); in assay [6] (setting [7]) it was 4%; in assay [6] (setting [8]), 98% (active); in assay [6] (at 50.0 µM), 98.9% (active).

In the case of `O=S1(=O)C(Br)=Cc2ccccc21`, the growth inhibition is 16% in assay [1] (setting [7]); 99% (active) in assay [1] (setting [8]); 99.3% (active) in assay [1] (at 50.0 µM); -6% in assay [2] (setting [7]); 99% (active) in assay [2] (setting [8]); 99.3% (active) in assay [2] (at 50.0 µM). Besides, the growth inhibition is 25% in assay [3] (setting [7]); 99% (active) in assay [3] (setting [8]); 98.7% (active) in assay [3] (at 50.0 µM); 17% in assay [4] (setting [7]); 99% (active) in assay [4] (setting [8]); 97.7% (active) in assay [4] (at 50.0 µM). Also, the growth inhibition in assay [5] (setting [7]) was 13%; in assay [5] (setting [8]), 99% (active); in assay [5] (at 50.0 µM) it was 99.4% (active); in assay [6] (setting [7]) it was 23%; in assay [6] (setting [8]), 99% (active); in assay [6] (at 50.0 µM), 98.7% (active).

With `O=C1C=CC(=O)N1Cc1ccccc1`, the growth inhibition was 98% (active) in assay [1] (setting [7]); 99% (active) in assay [1] (setting [8]); 99.3% (active) in assay [1] (at 50.0 µM); 100% (active) in assay [2] (setting [7]); 100% (active) in assay [2] (setting [8]); 99.7% (active) in assay [2] (at 50.0 µM). Further, the growth inhibition in assay [3] (setting [7]) is 97% (active); in assay [3] (setting [8]) it was 99% (active); in assay [3] (at 50.0 µM), 99.5% (active); in assay [4] (setting [7]), 97% (active); in assay [4] (setting [8]) it was 100% (active); in assay [4] (at 50.0 µM), 99% (active). For the same molecule, the growth inhibition in assay [5] (setting [7]) is 99% (active); in assay [5] (setting [8]), 100% (active); in assay [5] (at 50.0 µM), 99.3% (active); in assay [6] (setting [7]) it was 95% (active); in assay [6] (setting [8]), 100% (active); in assay [6] (at 50.0 µM) it was 99.2% (active).

As to `Cc1cc(CC(O)(C(F)(F)F)C(F)(F)F)cc(CC(O)(C(F)(F)F)C(F)(F)F)n1`, the growth inhibition is 12% in assay [1] (setting [7]); 99% (active) in assay [1] (setting [8]); 99.2% (active) in assay [1] (at 50.0 µM); 5% in assay [2] (setting [7]); 98% (active) in assay [2] (setting [8]); 98.5% (active) in assay [2] (at 50.0 µM). The growth inhibition is -3% in assay [3] (setting [7]); 98% (active) in assay [3] (setting [8]); 98.2% (active) in assay [3] (at 50.0 µM); 9% in assay [4] (setting [7]); 98% (active) in assay [4] (setting [8]); 98% (active) in assay [4] (at 50.0 µM). Further, the growth inhibition in assay [5] (setting [7]) was -16%; in assay [5] (setting [8]), 99% (active); in assay [5] (at 50.0 µM) it was 99.2% (active); in assay [6] (setting [7]), 6%; in assay [6] (setting [8]) it was 99% (active); in assay [6] (at 50.0 µM), 99% (active).

As for `CC(C)NC(=O)OCc1c(CO)c2c(n1C)-c1ccccc1CC2`, the growth inhibition was -5% in assay [1] (setting [7]); 96% (active) in assay [1] (setting [8]); 95.9% (active) in assay [1] (at 50.0 µM); -4% in assay [2] (setting [7]); 96% (active) in assay [2] (setting [8]); 98% (active) in assay [2] (at 50.0 µM). Further, the growth inhibition in assay [3] (setting [7]) is 50%; in assay [3] (setting [8]) it was 96% (active); in assay [3] (at 50.0 µM), 97.8% (active); in assay [4] (setting [7]) it was -10%; in assay [4] (setting [8]) it was 95% (active); in assay [4] (at 50.0 µM), 96.8% (active). Moreover, the growth inhibition was -3% in assay [5] (setting [7]); 96% (active) in assay [5] (setting [8]); 98.3% (active) in assay [5] (at 50.0 µM); 11% in assay [6] (setting [7]); 96% (active) in assay [6] (setting [8]); 95.5% (active) in assay [6] (at 50.0 µM).

`CCC(CC)C(=O)O.[Ag]`: the growth inhibition is 99% (active) in assay [1] (setting [7]); 99% (active) in assay [1] (setting [8]); 99.2% (active) in assay [1] (at 50.0 µM); 99% (active) in assay [2] (setting [7]); 99% (active) in assay [2] (setting [8]); 99.6% (active) in assay [2] (at 50.0 µM). The growth inhibition is 99% (active) in assay [3] (setting [7]); 99% (active) in assay [3] (setting [8]); 99.6% (active) in assay [3] (at 50.0 µM); 99% (active) in assay [4] (setting [7]); 99% (active) in assay [4] (setting [8]); 99.2% (active) in assay [4] (at 50.0 µM). Moreover, the growth inhibition in assay [5] (setting [7]) was 100% (active); in assay [5] (setting [8]), 99% (active); in assay [5] (at 50.0 µM), 99.1% (active); in assay [6] (setting [7]), 99% (active); in assay [6] (setting [8]) it was 99% (active); in assay [6] (at 50.0 µM), 99.2% (active).
